# Test results taken from PubChem BioAssay AID623970 (The Scripps Research Institute Molecular Screening Center, 2012).
# Activity calls are given as the source filed them. Rule as the data show it: active = IC50 below about 90 µM; inactive = the rest.
# Assay: DNA binding via SYBR dye displacement, late-stage follow-up, artefact control for HCV NS3 helicase inhibitor project, biochemical, fluorescence (AID 623970)
row,Compound,IC50
1,Cc1ccc2nc(-c3ccc(NC(=O)c4ccc(N)cc4)cc3)sc2c1S(=O)(=O)O,> 100 µM (inactive)
2,Cc1ccc2nc(-c3ccc4nc(-c5ccc(NC(=O)c6ccncc6)cc5)sc4c3)sc2c1S(=O)(=O)O,> 100 µM (inactive)
3,Cc1ccc2nc(-c3ccc4nc(-c5ccc(NC(=O)c6cccc(C(F)(F)F)c6F)cc5)sc4c3)sc2c1S(=O)(=O)O,> 100 µM (inactive)
4,Cc1ccc2nc(-c3ccc4nc(-c5ccc(NC(=O)c6ccc(N)cc6)cc5)sc4c3)sc2c1S(=O)(=O)O,55 µM (active)
5,COc1ccc(S(=O)(=O)Nc2ccc(-c3nc4ccc(-c5nc6ccc(C)c(S(=O)(=O)O)c6s5)cc4s3)cc2)cc1,42 µM (active)
6,Cc1ccc2nc(-c3ccc4nc(-c5ccc(NC(=O)c6cc(F)cc(C(F)(F)F)c6)cc5)sc4c3)sc2c1S(=O)(=O)O,> 100 µM (inactive)
7,Cc1ccc2nc(-c3ccc(NC(=O)c4ccc(NC(=O)OCC5c6ccccc6-c6ccccc65)cc4)cc3)sc2c1S(=O)(=O)O,> 100 µM (inactive)
8,Cc1ccc2nc(-c3ccc4nc(-c5ccc(NS(=O)(=O)c6ccc(C(F)(F)F)cc6)cc5)sc4c3)sc2c1S(=O)(=O)O,82 µM (active)
9,Cc1ccc2nc(-c3ccc4nc(-c5ccc(NC(=O)c6ccccc6C(F)(F)F)cc5)sc4c3)sc2c1S(=O)(=O)O,> 100 µM (inactive)
10,Cc1ccc2nc(-c3ccc(NC(=O)c4ccc(NC(=O)Nc5ccccc5)cc4)cc3)sc2c1S(=O)(=O)O,> 100 µM (inactive)
11,O=C(CCCCCCC(=O)Nc1ccc(-c2nc3ccccc3[nH]2)cc1)Nc1ccc(-c2nc3ccccc3[nH]2)cc1,14 µM (active)
12,Cc1ccc2nc(-c3ccc4nc(-c5ccc(NC(=O)c6cccc(C(F)(F)F)c6)cc5)sc4c3)sc2c1S(=O)(=O)O,> 100 µM (inactive)
13,Cc1ccc2nc(-c3ccc(NC(=O)c4ccc(NC(=O)c5ccc(NC(=O)OCC6c7ccccc7-c7ccccc76)cc5)cc4)cc3)sc2c1S(=O)(=O)O,> 100 µM (inactive)
14,Cc1cc2sc(-c3ccc4nc(-c5ccc(N)cc5)sc4c3)nc2cc1S(=O)(=O)O,32 µM (active)
15,NS(=O)(=O)c1ccc2nc(NC(=O)c3ccc4ncsc4c3)sc2c1,> 100 µM (inactive)
16,Cc1ccc2nc(-c3ccc4nc(-c5ccc(NC(=O)c6ccc(Cl)c(Cl)c6)cc5)sc4c3)sc2c1S(=O)(=O)O,30 µM (active)
17,Cc1ccc2nc(-c3ccc4nc(-c5ccc(NC(=O)c6cc(C(F)(F)F)ccc6F)cc5)sc4c3)sc2c1S(=O)(=O)O,> 100 µM (inactive)
18,CN1CCN(Cc2cc(CN3CCN(C)CC3)c(O)c(=O)c(CN3CCN(C)CC3)c2)CC1,72 µM (active)
19,Cc1ccc2nc(-c3ccc4nc(-c5ccc(NC(=O)c6c(F)cccc6C(F)(F)F)cc5)sc4c3)sc2c1S(=O)(=O)O,64 µM (active)
20,Cc1ccc2nc(-c3ccc4nc(-c5ccc(NC(=O)c6ccc(C(C)(C)C)cc6)cc5)sc4c3)sc2c1S(=O)(=O)O,16 µM (active)
21,Cc1ccc2nc(-c3ccc4nc(-c5ccc(NC(=O)c6ccc(CNC(=O)OCC7c8ccccc8-c8ccccc87)cc6)cc5)sc4c3)sc2c1S(=O)(=O)O,56 µM (active)
22,Cc1ccc2nc(-c3ccc4nc(-c5ccc(NC(=O)c6cc(F)ccc6C(F)(F)F)cc5)sc4c3)sc2c1S(=O)(=O)O,> 100 µM (inactive)
23,Cc1ccc2nc(-c3ccc4nc(-c5ccc(NC(=O)c6ccc7ncoc7c6)cc5)sc4c3)sc2c1S(=O)(=O)O,46 µM (active)
24,Cc1ccc2c(sc(-c3ccc4c(c3)sc(-c3ccc5c(c3)sc(-c3ccc(N(C)C)cc3)[n+]5C)[n+]4C)[n+]2C)c1S(=O)(=O)O (tested in a mixture with another compound),61 µM (active)
25,Cc1ccc2nc(-c3ccc4nc(-c5ccc(NC(=O)c6ccc(NC(=O)OCC7c8ccccc8-c8ccccc87)cc6)cc5)sc4c3)sc2c1S(=O)(=O)O,6 µM (active)
26,Cc1ccc2nc(-c3ccc4nc(-c5ccc(NC(=O)Nc6ccccc6)cc5)sc4c3)sc2c1S(=O)(=O)O,> 100 µM (inactive)
27,Cc1ccc2nc(-c3ccc4nc(-c5ccc(NC(=O)c6ccc(C(F)(F)F)c(F)c6)cc5)sc4c3)sc2c1S(=O)(=O)O,28 µM (active)
